Here are results for 9 molecules from PubChem BioAssay (NCATS).

Assay [1] has as its target DNA polymerase iota (Homo sapiens) (UniProt Q9UNA4). The assay can be described thus: qHTS for Inhibitors of Polymerase Iota: Confirmatory Assay for Cherry-picked Compounds (AID 720496). Note: potency is the fitted concentration of half-maximal effect. The conditions noted are these: Pol iota primer extension, TAMRA/BHQ fluorescence. Summed up: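 Extension of a quenched TAMRA-reporter/BHQ-2-template DNA substrate (50 nM) by 10 nM Pol iota after 15 min compound preincubation. Strand-displacement fluorescence (525/598 nm) was read kinetically at 0 and 10 min. Buffer-only wells served as negative control.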

In assay [2] the target is Rap guanine nucleotide exchange factor 3 (Homo sapiens) (UniProt O95398). Kind of assay: Confirmatory qHTS for antagonist of cAMP-regulated guanine nucleotide exchange factor 3 (EPAC1) (AID 1645880).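 For activity, negative = inhibition: plate controls were DMSO only for no effect and full effect of the ATA control for full effect.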 Note: nearly all actives have a fitted effect of over 55% in size. Note: potency is the fitted concentration of half-maximal effect. The conditions noted are these: EPAC1 Rap1B-BODIPY-GDP exchange, fluorescence; activity, negative = inhibition: at 115 µM (top of the series). Summed up:
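Released BODIPY-GDP fluoresces less than Rap1-bound BODIPY-GDP; the signal is followed at 480/540 nm at 5-min intervals over 30 min, after 5 min at room temperature. Reactions contain 100 nM EPAC1, 250 nM RAP1B-BODIPY-GDP and 50 uM GDP; results are normalized to ATA and DMSO.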
(In qHTS, concentration-response curves come from the screen itself.)

The target is the same in assay [3]. The assay can be described thus: Confirmatory qHTS for agonist of cAMP-regulated guanine nucleotide exchange factor 3 (EPAC1) (AID 1645881).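 For activation: EPAC1 catalysed release of BODIPY-GDP from Rap1B seen as fluorescence loss; 100% = effect of cAMP agonist control.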 Note: nearly all actives have a fitted effect of over 75% in size. Note: potency is the fitted concentration of half-maximal effect.
The target of assay [4] is Rap guanine nucleotide exchange factor 4 (Homo sapiens) (UniProt Q8WZA2). The assay can be described thus: Confirmatory qHTS for agonist of cAMP-regulated guanine nucleotide exchange factor 4 (EPAC2) (AID 1645884). For activation: % is set by controls: 0 for no effect and ±100 for the full control effect.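 Note: nucleotide exchange releases bodipy-GDP from Rap1 and this lowers its fluorescence; nearly all actives have a fitted effect of over 65% in size.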 Note: potency is the fitted concentration of half-maximal effect.
Sequence of Rap guanine nucleotide exchange factor 4 (Homo sapiens) (Q8WZA2 whole entry, looked up): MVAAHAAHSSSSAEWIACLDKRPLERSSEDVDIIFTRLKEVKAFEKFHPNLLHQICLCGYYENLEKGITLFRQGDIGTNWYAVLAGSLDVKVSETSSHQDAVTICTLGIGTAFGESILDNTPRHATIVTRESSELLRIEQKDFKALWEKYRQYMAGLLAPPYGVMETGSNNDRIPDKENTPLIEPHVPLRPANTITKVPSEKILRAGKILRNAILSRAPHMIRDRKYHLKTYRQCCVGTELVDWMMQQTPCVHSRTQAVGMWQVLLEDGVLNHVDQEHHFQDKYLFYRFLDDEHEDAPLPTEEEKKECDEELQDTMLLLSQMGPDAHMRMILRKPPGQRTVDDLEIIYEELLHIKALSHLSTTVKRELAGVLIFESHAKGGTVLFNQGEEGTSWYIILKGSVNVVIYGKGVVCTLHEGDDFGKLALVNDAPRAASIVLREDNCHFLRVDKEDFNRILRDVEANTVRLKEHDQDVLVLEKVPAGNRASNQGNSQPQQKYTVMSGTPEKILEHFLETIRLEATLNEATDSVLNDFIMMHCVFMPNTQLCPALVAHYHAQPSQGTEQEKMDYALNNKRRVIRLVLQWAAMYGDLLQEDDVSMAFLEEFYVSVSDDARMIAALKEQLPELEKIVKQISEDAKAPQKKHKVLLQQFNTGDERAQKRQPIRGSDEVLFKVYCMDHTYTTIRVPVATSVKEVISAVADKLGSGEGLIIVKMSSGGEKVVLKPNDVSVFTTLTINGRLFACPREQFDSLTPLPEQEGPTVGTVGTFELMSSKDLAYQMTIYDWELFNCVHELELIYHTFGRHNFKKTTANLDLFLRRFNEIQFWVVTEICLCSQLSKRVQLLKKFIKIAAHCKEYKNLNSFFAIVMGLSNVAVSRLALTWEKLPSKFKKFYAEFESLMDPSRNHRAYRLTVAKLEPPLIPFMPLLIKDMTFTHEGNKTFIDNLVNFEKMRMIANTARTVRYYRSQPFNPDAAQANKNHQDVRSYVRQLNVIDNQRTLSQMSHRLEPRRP
For assay [5] the target is unchanged. Kind of assay: Confirmatory qHTS for antagonist of cAMP-regulated guanine nucleotide exchange factor 4 (EPAC2) (AID 1645885). For activity change, negative = inhibition: % is set by controls: 0 for no effect and ±100 for the full control effect. Note: nearly all actives have a fitted effect of over 25% in size. Note: potency is the fitted concentration of half-maximal effect.
In assay [6] the target is Rap guanine nucleotide exchange factor 3 (Homo sapiens) (UniProt O95398). Kind of assay: Counterscreen qHTS for antagonist of cAMP-regulated guanine nucleotide exchange factor 3 (EPAC1) (AID 1645888). Note: % of control where 0% means no effect. Summed up:
(§1)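 Measured: fluorescence of BODIPY-GDP bound to Rap1B, which falls as exchange proceeds. Conditions include 50 uM competing GDP, 5 and 30 min reads, and a later cAMP challenge for antagonist detection.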
On the technique in general: A counterscreen serves to expose hits that act by an unwanted route or on another target.

For assay [7] the target is unchanged. Kind of assay: Counterscreen qHTS for agonist of cAMP-regulated guanine nucleotide exchange factor 3 (EPAC1) (AID 1645889). For activation: % of control where 0% means no effect. Note: nearly all actives have a fitted effect of over 40% in size. Note: potency is the fitted concentration of half-maximal effect. Summed up:
as §1

The target of assay [8] is Tumor susceptibility gene 101 protein (Homo sapiens) (UniProt Q99816). Kind of assay: qHTS Assay for Iinhibitors of HIV-1 Budding by Blocking the Interaction of PTAP/TSG101: Hit Validation (AID 651600). For activity change, negative = inhibition: % is set by controls: 0 for no effect and ±100 for the full control effect. Note: nearly all actives have a fitted effect of over 70% in size. Note: potency is the fitted concentration of half-maximal effect. Summed up:
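Measuring PTAP–Tsg101 interaction by FP: protein at 10 uM and fluorescent peptide at 50 nM (final), buffer 10 mM HEPES pH 7.5 with 0.15 M NaCl, 3 mM EDTA, 0.1 mM TCEP, 0.01% Tween 20; 20 min incubation, r.t.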

A short description of assay [9]: qHTS for Inhibitors of the vitamin D receptor (VDR): Hit Validation using a Texas Red Assay (AID 602201). Note: % is set by controls: 0 for no effect and ±100 for the full control effect. In short, it runs like this: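 Fluorescence polarization (Ex 595/Em 615 nm) of Texas Red (7 nM) with 1.5 uM VDR-LBD and LG19078 (final concentrations). Compounds were incubated for 2 hours at room temperature.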

Each structure is given as a SMILES string. Results filed as inconclusive are left out. A number with no mark means an inactive call. The list shows a part of the results. Active and inactive are the calls of the source. Calls come from the whole dose curve; as a rule, active = well fitted curve in the direction sought with a large enough effect; inconclusive = small, poorly fitted or top-dose-only effect, or another doubt; inactive = no such curve, though single readings can be large; an effect the other way counts as inactive or inconclusive.

Sequence of Tumor susceptibility gene 101 protein (Homo sapiens) (Q99816 whole entry, looked up): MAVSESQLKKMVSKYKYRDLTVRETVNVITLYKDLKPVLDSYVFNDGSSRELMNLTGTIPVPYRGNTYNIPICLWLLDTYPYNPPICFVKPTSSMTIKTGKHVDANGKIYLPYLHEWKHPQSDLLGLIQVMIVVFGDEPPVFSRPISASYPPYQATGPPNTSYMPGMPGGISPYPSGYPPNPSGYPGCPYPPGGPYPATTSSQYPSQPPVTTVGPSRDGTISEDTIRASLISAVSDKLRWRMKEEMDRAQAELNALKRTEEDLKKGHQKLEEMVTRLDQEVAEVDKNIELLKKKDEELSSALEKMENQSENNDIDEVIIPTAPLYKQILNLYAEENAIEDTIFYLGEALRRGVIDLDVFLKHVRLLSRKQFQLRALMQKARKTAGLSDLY
Sequence of Rap guanine nucleotide exchange factor 3 (Homo sapiens) (O95398 whole entry, looked up): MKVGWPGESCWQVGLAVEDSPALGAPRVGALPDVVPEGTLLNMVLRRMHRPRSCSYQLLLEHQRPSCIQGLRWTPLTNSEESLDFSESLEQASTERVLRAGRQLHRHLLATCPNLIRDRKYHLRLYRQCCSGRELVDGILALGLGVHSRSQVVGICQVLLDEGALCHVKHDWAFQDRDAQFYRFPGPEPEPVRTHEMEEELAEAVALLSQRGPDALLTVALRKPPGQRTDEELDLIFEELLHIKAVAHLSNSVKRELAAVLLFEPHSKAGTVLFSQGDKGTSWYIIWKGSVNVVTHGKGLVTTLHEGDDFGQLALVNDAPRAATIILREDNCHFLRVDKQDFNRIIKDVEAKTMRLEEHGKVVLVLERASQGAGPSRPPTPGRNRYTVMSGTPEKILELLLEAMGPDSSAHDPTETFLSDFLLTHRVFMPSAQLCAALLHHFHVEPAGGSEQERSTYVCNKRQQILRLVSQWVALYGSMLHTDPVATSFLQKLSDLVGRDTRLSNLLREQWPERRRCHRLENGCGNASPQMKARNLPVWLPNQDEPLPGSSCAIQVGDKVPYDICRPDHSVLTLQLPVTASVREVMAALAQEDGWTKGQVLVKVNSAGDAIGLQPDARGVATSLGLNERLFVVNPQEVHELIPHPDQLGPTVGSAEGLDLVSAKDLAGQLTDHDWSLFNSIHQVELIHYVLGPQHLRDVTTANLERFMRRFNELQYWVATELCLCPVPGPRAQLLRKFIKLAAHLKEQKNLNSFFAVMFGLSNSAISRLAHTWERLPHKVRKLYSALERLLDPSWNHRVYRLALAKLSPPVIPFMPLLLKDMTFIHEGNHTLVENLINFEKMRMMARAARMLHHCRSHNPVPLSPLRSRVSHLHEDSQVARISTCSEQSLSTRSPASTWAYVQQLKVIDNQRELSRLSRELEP
Sequence of DNA polymerase iota (Homo sapiens) (Q9UNA4 whole entry, looked up): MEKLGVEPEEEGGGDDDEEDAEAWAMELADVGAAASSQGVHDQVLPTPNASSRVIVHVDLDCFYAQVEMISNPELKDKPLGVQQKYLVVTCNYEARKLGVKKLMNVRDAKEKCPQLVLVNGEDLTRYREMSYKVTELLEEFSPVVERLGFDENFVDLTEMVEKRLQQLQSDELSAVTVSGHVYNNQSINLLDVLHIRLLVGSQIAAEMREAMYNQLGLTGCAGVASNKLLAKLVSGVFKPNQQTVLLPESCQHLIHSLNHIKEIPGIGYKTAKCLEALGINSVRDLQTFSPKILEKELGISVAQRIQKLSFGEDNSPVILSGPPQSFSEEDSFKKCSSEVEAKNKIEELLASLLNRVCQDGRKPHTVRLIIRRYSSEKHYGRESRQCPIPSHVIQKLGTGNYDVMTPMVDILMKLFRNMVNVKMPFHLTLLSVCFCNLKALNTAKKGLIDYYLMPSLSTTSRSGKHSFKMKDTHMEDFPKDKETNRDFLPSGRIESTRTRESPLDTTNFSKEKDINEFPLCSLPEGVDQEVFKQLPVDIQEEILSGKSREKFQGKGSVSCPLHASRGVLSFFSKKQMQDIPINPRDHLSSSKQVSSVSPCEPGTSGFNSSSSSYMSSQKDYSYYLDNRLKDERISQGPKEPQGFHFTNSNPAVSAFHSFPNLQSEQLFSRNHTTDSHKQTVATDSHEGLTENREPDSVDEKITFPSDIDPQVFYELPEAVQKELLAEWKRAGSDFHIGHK

As for `COc1ccc(S(=O)(=O)/N=C2\C=C(NS(=O)(=O)c3ccccc3)C(=O)c3ccccc32)cc1`, the Potency in [1] was 67 µM (active); in [2] it was 8.49 µM (active); in assay [3], 50.1 µM (active); in assay [4] it was 100 µM (active); in assay [5], 10.7 µM (active). The Potency entry in assay [6] and in assay [7] was “inactive” throughout.
For the molecule `N#CC(C(=O)OC1CCCCC1)c1nc2ccccc2nc1N1CCOCC1` (stereo not given), the Potency in [8] was 10.3 µM (active). For the same molecule, the Potency result in assay [2], in [3] and in [5] was “inactive” throughout. Moreover, the activation in assay [4] is -10.2% [at 17.1 µM, percent relative to cAMP agonist control]. Also, in assay [6], the activity change, negative = inhibition is -21.8% [at 30.8 µM].
In the case of `Cc1ccc(C(=O)NN2C(=O)/C(=C/c3cn(C)c4ccccc34)SC2=S)cc1`, the Potency in [8] was 14.6 µM (active). In addition, the Potency result in [2], in assay [3], in assay [4], in assay [5] and in assay [6] was “inactive” in each case.
Consider `COc1cc(OC)c(-c2cc(C(=O)O)ccc2OC)c(OC)c1`, for which the Potency entry in assay [8], in assay [2], in [3] and in assay [5] was “inactive” each time. The activation in [4] is 1.75% [at 17.1 µM, percent relative to cAMP agonist control]; in assay [7], 38.4% [at 30.8 µM]. Also, the activity change, negative = inhibition in assay [6] was -0.0153% [at 30.8 µM].
Consider `O=C(OCCN1C(=O)c2cccc3c(N4CCOCC4)ccc(c23)C1=O)c1cccc(Cl)c1`, for which the Potency entry in assay [8], in [2] and in assay [6] was “inactive” in each case. For the same molecule, the Potency is 89.1 µM (active) in assay [3], 100 µM (active) in [4], 75.7 µM (active) in assay [5] and 3.16 µM (active) in assay [7].
In the case of `O=[N+]([O-])c1ccc(Sc2cccc[n+]2[O-])c2nonc12`, the Potency in assay [8] was 18.3 µM (active); in [2], 31.6 µM (active). In addition, the Potency entry in [3] and in assay [5] was “inactive” throughout. For the same molecule, the activation is 3.05% [at 17.1 µM, percent relative to cAMP agonist control] in assay [4] and 9.42% [at 30.8 µM] in [7]. In addition, in assay [6], the activity change, negative = inhibition was -8.92% [at 30.8 µM].
As for `O=C(N/N=C/c1ccccc1Cl)c1[nH]c2ccc(Br)cc2c1-c1ccccc1`, the Potency entry in [8], in assay [2], in assay [3], in assay [5] and in assay [6] was “inactive” each time. In addition, in assay [4], the Potency is 126 µM (active).
As for `CSC1=NSC2=NC(=O)/C(=C\c3coc4ccccc4c3=O)C(=N)N12`, the Potency in assay [8] was 5.17 µM (active); in assay [3], 89.1 µM (active); in assay [4], 100 µM (active); in assay [5], 16.9 µM (active); in assay [7], 44.7 µM (active). Further, the Potency result in assay [2] and in [6] was “inactive” throughout.
Regarding `Cc1[nH]n(-c2ncc(-c3ccccc3)s2)c(=O)c1C(c1ccc(Br)cc1)C(C#N)C#N` (stereo not given), the Potency result in [9], in assay [3] and in [5] was “inactive” throughout. The Potency in [2] is 12.6 µM (active). Also, the activation in [4] was 4.64% [at 17.1 µM, percent relative to cAMP agonist control]; in assay [7] it was 8.62% [at 30.8 µM]. In addition, the activity change, negative = inhibition in [6] is -9.33% [at 30.8 µM].
